Records with an inconclusive call do not appear. Activity calls are given as the source filed them. Unless noted, calls follow the shape of the dose curve; as a rule, active = well fitted curve in the direction sought with a large enough effect; inconclusive = small, poorly fitted or top-dose-only effect, or another doubt; inactive = no such curve, though single readings can be large; an effect the other way counts as inactive or inconclusive.
Legend:
[1] = biological target: Glucocorticoid receptor (Homo sapiens) (UniProt P04150); assay: qHTS assay for small molecule agonists of glucocorticoid receptor signaling (AID 588532; active = well fitted curve in the direction sought with a large enough effect in the signal ratio, with a control signal flat; the % refers to the signal ratio;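 also: 100% = dexamethasone at 0.1 µM and 0% = DMSO only wells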); conditions: HeLa MMTV-bla, beta-lactamase ratio, agonist, 18 h; activation: stronger effect = higher value, percent of dexamethasone control, DMSO zero
Chain of Glucocorticoid receptor (Homo sapiens) (P04150 whole entry, looked up): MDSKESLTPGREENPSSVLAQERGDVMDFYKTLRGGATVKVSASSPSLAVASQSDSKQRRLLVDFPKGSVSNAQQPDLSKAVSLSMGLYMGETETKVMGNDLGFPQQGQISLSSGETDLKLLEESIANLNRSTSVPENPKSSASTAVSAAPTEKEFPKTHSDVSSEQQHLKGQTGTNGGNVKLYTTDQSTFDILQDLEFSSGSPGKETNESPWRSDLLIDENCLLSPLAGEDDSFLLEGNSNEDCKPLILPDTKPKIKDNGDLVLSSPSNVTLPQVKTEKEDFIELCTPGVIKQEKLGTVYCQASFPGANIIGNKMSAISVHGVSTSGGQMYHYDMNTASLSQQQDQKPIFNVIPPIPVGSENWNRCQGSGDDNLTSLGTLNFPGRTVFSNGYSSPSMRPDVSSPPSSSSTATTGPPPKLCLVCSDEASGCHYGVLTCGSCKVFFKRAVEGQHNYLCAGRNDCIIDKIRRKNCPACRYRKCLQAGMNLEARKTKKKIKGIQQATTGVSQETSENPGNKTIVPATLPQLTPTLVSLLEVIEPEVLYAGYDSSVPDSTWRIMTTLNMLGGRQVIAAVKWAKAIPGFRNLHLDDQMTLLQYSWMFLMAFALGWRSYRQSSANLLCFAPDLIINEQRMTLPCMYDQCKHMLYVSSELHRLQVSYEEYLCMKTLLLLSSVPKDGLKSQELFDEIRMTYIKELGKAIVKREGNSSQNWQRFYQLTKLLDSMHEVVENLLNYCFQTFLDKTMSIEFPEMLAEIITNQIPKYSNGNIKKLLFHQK
Summary of the method: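 MMTV-bla HeLa beta-lactamase reporter cells in 1% charcoal/dextran FBS medium, compounds up to 92 uM for 18 h at 37 C, CCF4 readout; normalized to 0.1 uM dexamethasone (100%), EC50 and efficacy from Hill fits.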

[2] = biological target: Peroxisome proliferator-activated receptor gamma (Homo sapiens) (UniProt P37231); assay: qHTS assay for small molecule agonists of peroxisome proliferator-activated receptor gamma signaling (AID 588536; active = well fitted curve in the direction sought with a large enough effect in the signal ratio, with a control signal flat, not every such curve was filed as active; the % refers to the signal ratio;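 also: 0% = DMSO basal wells and 100% = rosiglitazone at 2 µM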)
Chain of Peroxisome proliferator-activated receptor gamma (Homo sapiens) (P37231 whole entry, looked up): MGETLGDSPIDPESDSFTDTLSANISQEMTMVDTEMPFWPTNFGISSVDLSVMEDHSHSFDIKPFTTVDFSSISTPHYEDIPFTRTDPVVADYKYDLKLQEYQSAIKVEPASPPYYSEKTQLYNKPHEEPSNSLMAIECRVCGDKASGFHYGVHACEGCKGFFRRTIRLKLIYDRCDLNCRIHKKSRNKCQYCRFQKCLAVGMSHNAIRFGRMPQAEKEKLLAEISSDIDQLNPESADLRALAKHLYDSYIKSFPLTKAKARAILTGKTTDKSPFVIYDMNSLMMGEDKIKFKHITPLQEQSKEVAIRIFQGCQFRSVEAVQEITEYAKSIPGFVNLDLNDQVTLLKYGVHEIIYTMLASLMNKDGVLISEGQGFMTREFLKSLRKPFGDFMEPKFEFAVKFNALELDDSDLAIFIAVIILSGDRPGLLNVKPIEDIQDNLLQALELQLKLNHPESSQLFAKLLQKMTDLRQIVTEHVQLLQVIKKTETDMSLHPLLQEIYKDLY
Summary of the method: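 GeneBLAzer PPAR-gamma-UAS-bla HEK293 cells in 1% charcoal/dextran-treated FBS medium were treated 16 h at 37 C with compounds. Beta-lactamase activity was read by CCF4 ratio (460/530 nm). Response was normalized to 2 uM rosiglitazone (100%) and DMSO, then Hill-fitted for EC50 and efficacy.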

[3] = biological target: Peroxisome proliferator-activated receptor gamma (Homo sapiens) (UniProt P37231); assay: qHTS assay for small molecule antagonists of peroxisome proliferator-activated receptor gamma signaling (AID 588537; active = well fitted inhibition curve with a large enough effect in the signal ratio, with a control signal flat, not every such curve was filed as active; the % refers to the signal ratio;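 also: reporter cells co-stimulated with 50 nM rosiglitazone agonist during compound treatment; % of control where 0% means no effect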)
Summary of the method: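 Step one: plate 3000 HEK293 UAS-bla cells per well in medium with 1% stripped serum and hold 6-6.5 h at 37 C. Step two: add compound and 50 nM agonist for 16 h. Step three: CCF4 loading, fluorescence read.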

[4] = biological target: Vitamin D3 receptor (Homo sapiens) (UniProt P11473); assay: qHTS assay for small molecule antagonists of vitamin D receptor signaling (AID 588541; calls by dose curve;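 also: receptor activated by calcitriol during compound treatment; series mostly up to about 77 µM; % is scaled to controls: 0 for no effect and ±100 for the full control effect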)
Chain of Vitamin D3 receptor (Homo sapiens) (P11473 whole entry, looked up): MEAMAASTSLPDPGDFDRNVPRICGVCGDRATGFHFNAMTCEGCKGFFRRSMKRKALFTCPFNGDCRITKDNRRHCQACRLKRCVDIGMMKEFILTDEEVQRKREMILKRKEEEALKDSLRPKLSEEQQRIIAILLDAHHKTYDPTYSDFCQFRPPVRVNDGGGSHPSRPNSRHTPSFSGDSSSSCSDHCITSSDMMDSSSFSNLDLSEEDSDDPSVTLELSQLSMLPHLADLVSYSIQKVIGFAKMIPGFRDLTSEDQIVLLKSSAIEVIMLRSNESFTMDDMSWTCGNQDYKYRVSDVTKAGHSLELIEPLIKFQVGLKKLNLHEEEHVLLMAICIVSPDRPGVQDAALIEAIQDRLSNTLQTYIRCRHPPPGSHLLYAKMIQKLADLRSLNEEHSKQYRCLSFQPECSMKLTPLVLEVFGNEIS
Summary of the method: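 VDR-UAS-bla HEK293T cells in 2% charcoal-stripped FBS were stimulated with 1-alpha,25-dihydroxyvitamin D3 (3 nM final) plus compound for 16 h at 37 C. The beta-lactamase CCF4 readout was normalized to 50 nM agonist and DMSO, and Hill fits gave IC50.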

[5] = biological target: Vitamin D3 receptor (Homo sapiens) (UniProt P11473); assay: qHTS assay for small molecule agonists of vitamin D receptor signaling (AID 588543; calls by dose curve;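 also: 0% = DMSO basal and 100% = reference agonist control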)
Summary of the method: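 VDR-UAS-bla HEK293T cells, 2000/well, 2% charcoal-stripped FBS; compound titration 16 h at 37 C; CCF4 beta-lactamase ratio read. Normalized to 50 nM 1-alpha,25-dihydroxyvitamin D3 (100%) and DMSO; Hill fit gives EC50, efficacy.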

[6] = biological target: Thyroid hormone receptor beta (Homo sapiens) (UniProt P10828); assay: qHTS assay for small molecule agonists of thyroid hormone receptor beta signaling (AID 588545; calls by dose curve;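 also: 0% = DMSO only and 100% = 10 nM T3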)
Chain of Thyroid hormone receptor beta (Homo sapiens) (P10828 whole entry, looked up): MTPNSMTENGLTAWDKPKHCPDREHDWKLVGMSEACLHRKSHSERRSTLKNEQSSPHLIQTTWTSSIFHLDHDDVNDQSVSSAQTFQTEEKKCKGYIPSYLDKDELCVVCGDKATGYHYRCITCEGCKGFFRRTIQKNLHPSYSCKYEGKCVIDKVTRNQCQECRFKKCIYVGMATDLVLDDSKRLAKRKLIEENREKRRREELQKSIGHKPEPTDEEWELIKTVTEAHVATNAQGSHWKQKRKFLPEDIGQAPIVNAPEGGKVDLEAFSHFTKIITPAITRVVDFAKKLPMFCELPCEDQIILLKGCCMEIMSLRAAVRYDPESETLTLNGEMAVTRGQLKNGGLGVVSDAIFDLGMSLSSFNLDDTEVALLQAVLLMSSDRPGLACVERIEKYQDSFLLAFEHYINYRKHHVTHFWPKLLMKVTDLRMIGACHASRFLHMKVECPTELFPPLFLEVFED
Summary of the method: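 Stimulation of a TR-driven beta-lactamase reporter was quantified in GripTite HEK 293 cells. Compound series ran for 18 hrs; curves were normalized to T3 and DMSO controls and fitted to yield EC50.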

[7] = qHTS assay for small molecule activators of the p53 signaling pathway (AID 651743; active = well fitted activation curve with a large enough effect in the signal ratio, not every such curve was filed as active; the % refers to the signal ratio; also: series mostly up to about 92 µM; % of control where 0% means no effect); conditions: HCT-116 p53RE-bla, beta-lactamase FRET ratio, 16 h; activation: stronger effect = higher value
Summary of the method: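 HCT-116 p53RE-bla, 4,000 cells/well; 5 h settle; cpd/DMSO 16 h, 37 C; LiveBLAzer B/G 2 h RT; fluorescence intensity.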

[8] = biological target: Peroxisome proliferator-activated receptor alpha (Homo sapiens) (UniProt Q07869); assay: qHTS assay for small molecule agonists of the peroxisome proliferator-activated receptor alpha (PPARalpha) signaling pathway (AID 651778); conditions: PathHunter PPARalpha complementation, chemiluminescence, 6 h; max response: stronger effect = higher value; also: potency is read from the fitted curve at half-maximal effect; as to max response: % of control where 0% means no effect
Chain of Peroxisome proliferator-activated receptor alpha (Homo sapiens) (Q07869 whole entry, looked up, the tested form may be a part): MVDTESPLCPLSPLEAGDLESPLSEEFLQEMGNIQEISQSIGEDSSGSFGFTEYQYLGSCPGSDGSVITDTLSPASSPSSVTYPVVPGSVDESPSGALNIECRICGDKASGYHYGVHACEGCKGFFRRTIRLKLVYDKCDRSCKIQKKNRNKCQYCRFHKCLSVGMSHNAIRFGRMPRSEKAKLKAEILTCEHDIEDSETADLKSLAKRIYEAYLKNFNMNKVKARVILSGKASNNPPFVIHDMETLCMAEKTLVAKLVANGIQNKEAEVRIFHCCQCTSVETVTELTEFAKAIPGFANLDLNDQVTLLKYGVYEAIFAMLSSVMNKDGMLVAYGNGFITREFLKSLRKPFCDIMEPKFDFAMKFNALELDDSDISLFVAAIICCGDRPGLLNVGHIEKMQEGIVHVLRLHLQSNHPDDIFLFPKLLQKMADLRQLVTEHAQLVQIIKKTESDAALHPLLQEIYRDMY
Summary of the method: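 Enzyme-fragment complementation assay in which ligand-bound PPARalpha translocates and forms an active enzyme that generates chemiluminescence. Cells were plated overnight, exposed to compound for 6 hr at 37 C, and then given detection reagent for 60 min at room temperature.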

[9] = qHTS assay for small molecule agonists of the antioxidant response element (ARE) signaling pathway measured by Nrf2-dependant transcriptional activity (AID 720636; active = well fitted curve in the direction sought with a large enough effect in the repeat runs; an effect the other way counts as inactive or inconclusive;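 also: HepG2 cells with an ARE-driven luciferase reporter; % of control where 0% means no effect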)
Summary of the method: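 Cells: ARE-luc HepG2 with Nrf2-responsive luciferase. Medium contained 1% dialyzed FBS. Compound exposure lasted 16 hr at 37 C and 5% CO2, followed by ONE-Glo luciferase detection.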

[10] = qHTS assay for small molecule agonists of the antioxidant response element (ARE) signaling pathway measured by Nrf2-dependant transcriptional activity - cell viability counter screen (AID 720653; active = well fitted curve in the direction sought with a large enough effect in the repeat runs; an effect the other way counts as inactive or inconclusive; also: % is scaled to controls: 0 for no effect and ±100 for the full control effect); conditions: ARE-bla HepG2 viability, CellTiter-Glo ATP luminescence, 16 h; max response: stronger effect = lower value
Summary of the method: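 ARE-bla HepG2 cells treated with compounds for 16 h at 37C; this counter screen measures viability as intracellular ATP by CellTiter-Glo luminescence after 30 min at room temperature.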

[11] = qHTS assay for cell viability of HEK293 cells (AID 743288); conditions: ATP luminescence (CellTiter-Glo), 18 h; max response: stronger effect = lower value; also: % is scaled to controls: 0 for no effect and ±100 for the full control effect; nearly all actives have a fitted effect of over 50% in size
Summary of the method: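 Parental HEK293 cells, 2,000 per well, preincubated at least 5 h at 37 C, then exposed to compounds in DMSO for 18 h at 37 C. Viability by CellTiter-Glo ATP luminescence after 30 min at room temperature.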

[12] = qHTS assay for cell viability of the p53RE-bla HCT-116 cell line (AID 743292); also: % is scaled to controls: 0 for no effect and ±100 for the full control effect; nearly all actives have a fitted effect of over 55% in size
Summary of the method: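 HCT-116 p53RE-bla cells seeded 4,000/well; 5 h at 37 C; compound (DMSO) added; 16 h at 37 C; CellTiter-Glo added, 30 min RT; luminescence read.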

[13] = biological target: Nuclear receptor subfamily 1 group I member 2 (Rattus norvegicus) (UniProt Q9R1A7); assay: qHTS assay for small molecule activators of the rat pregnane X receptor (rPXR) signaling pathway (AID 651751; call rule not given here; also: 0% is about no effect); conditions: rPXR reporter cells, luciferase (One-Glo), 24 h
Chain of Nuclear receptor subfamily 1 group I member 2 (Rattus norvegicus) (Q9R1A7 whole entry, looked up): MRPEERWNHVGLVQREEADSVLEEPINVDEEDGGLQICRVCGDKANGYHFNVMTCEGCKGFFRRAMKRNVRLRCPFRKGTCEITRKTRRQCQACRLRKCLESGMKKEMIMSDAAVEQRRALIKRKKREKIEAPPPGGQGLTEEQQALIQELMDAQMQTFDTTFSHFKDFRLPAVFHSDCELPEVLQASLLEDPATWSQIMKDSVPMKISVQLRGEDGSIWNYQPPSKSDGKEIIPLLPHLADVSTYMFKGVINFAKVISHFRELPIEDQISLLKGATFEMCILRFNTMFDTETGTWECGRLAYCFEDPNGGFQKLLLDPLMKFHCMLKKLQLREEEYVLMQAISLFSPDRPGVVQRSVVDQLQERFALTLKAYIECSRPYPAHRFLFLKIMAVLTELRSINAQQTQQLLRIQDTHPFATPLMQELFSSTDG

[14] = biological target: Peroxisome proliferator-activated receptor delta (Homo sapiens) (UniProt Q03181); assay: qHTS assay for small molecule agonists of peroxisome proliferator-activated receptor delta signaling (AID 588534; calls by dose curve;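 also: 0% = DMSO basal wells and 100% = positive control agonist at 10 µM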)
Chain of Peroxisome proliferator-activated receptor delta (Homo sapiens) (Q03181 whole entry, looked up): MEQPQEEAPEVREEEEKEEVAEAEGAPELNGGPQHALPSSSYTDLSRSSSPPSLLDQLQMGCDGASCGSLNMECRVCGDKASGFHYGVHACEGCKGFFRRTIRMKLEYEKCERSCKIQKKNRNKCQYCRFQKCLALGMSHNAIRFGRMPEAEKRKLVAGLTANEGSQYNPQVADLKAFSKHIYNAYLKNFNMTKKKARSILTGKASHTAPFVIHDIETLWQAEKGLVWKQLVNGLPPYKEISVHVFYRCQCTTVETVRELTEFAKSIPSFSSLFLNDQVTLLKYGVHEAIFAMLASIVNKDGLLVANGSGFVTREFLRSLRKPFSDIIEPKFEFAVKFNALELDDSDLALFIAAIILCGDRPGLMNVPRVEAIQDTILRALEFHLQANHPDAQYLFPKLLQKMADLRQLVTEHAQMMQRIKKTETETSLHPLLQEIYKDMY
Summary of the method: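 Cell-based beta-lactamase reporter assay run in agonist mode: cells seeded and incubated 5 hrs at 37 C, compounds added and incubated 18 hrs at 37 C. CCF4 dye fluorescence read after 2 hrs at RT; EC50 and efficacy from Hill fits.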

[15] = qHTS assay for small molecule antagonists of peroxisome proliferator-activated receptor delta signaling (AID 588535; active = well fitted inhibition curve with a large enough effect in the signal ratio, with a control signal flat, not every such curve was filed as active; the % refers to the signal ratio;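 as to max response: cells co-treated with a PPAR-delta agonist as stimulator during compound exposure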); conditions: HEK293T PPARd-UAS-bla, beta-lactamase FRET ratio, 18 h; 460 nm channel
Summary of the method: (§1)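 Cells were seeded at 4000 per well in assay medium containing 2% charcoal/dextran FBS and held 5 hrs at 37 C. Compounds were then added for 18 hrs. CCF4 substrate was applied for 2 hrs at room temperature before fluorescence reading.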

[16] = biological target: Peroxisome proliferator-activated receptor delta (Homo sapiens) (UniProt Q03181); assay: as above
Summary of the method: as §1

[17] = biological target: Retinoic acid receptor RXR-alpha (Homo sapiens) (UniProt P19793); assay: qHTS assay for small molecule agonists of retinoid X receptor alpha signaling (AID 588544; calls by dose curve; also: potency is read from the fitted curve at half-maximal effect;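 as to activation: 0% = DMSO basal wells and 100% = reference agonist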)
Chain of Retinoic acid receptor RXR-alpha (Homo sapiens) (P19793 whole entry, looked up): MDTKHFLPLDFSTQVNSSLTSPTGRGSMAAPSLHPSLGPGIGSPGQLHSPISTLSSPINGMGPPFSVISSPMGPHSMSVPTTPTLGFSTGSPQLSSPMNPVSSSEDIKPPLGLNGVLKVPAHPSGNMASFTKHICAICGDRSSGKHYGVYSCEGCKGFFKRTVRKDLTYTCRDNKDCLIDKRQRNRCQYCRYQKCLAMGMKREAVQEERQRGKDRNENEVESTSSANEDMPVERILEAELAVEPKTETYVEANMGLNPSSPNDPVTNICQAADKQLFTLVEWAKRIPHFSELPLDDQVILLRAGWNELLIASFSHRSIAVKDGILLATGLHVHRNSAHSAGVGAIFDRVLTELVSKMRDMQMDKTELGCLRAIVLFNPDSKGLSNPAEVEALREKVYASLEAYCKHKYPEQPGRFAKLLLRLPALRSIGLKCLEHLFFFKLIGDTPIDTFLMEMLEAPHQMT

[18] = qHTS assay for small molecule antagonists of retinoid X receptor alpha signaling (AID 588546; active = well fitted inhibition curve with a large enough effect in the signal ratio, with a control signal flat, not every such curve was filed as active; the % refers to the signal ratio;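 also: cells stimulated with 9-cis-retinoic acid as agonist; % is scaled to controls: 0 for no effect and ±100 for the full control effect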); conditions: HEK293T RXRa-UAS-bla, beta-lactamase ratio, antagonist mode; measured here: W530 green channel, cytotoxicity proxy
Summary of the method: (§2)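 Beta-lactamase reporter inhibition, read as CCF4 fluorescence ratio (ex 405, em 460/530 nm) after 2 h at RT. HEK293T UAS-bla cells, 2500/well, were stimulated with 9-cis-RA at 500 or 100 nM final alongside test compound for 18 h at 37 C.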

[19] = biological target: Retinoic acid receptor RXR-alpha (Homo sapiens) (UniProt P19793); assay: as above; conditions: HEK293T RXRa-UAS-bla, beta-lactamase ratio, antagonist mode
Summary of the method: as §2

[20] = qHTS assay for environmental chemicals that activate the Aryl hydrocarbon Receptor (AhR) signaling pathway (AID 651777); conditions: 1A2-DRE human hepatoma cells, luciferase, 24 h; activation: stronger effect = higher value; also: % of control where 0% means no effect; nearly all actives have a fitted effect of over 15% in size
Summary of the method: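 1A2-DRE human hepatoma reporter line; 1,200 cells/well; cmpd or DMSO 24 h, 37 C/5% CO2; One-Glo 30 min RT; luciferase lum.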

COc1ccc(-c2ccccc2)cc1NNC(=O)OC(C)C
inactive: activation [1] -5.42% | Potency [2] | Potency [3] | Potency [4] | outcome [5] | Potency [6] | activation [7] -1.18% | max response [8] -0.526% | Potency [9] | max response [10] -7.29% | max response [11] -21.9% | Potency [12] | max response [13] -11.3%

O=C1c2ccccc2C(=O)C1C(=O)C(c1ccccc1)c1ccc(Cl)cc1 (configuration not stated)
65.6%: max response [15]
-2.15%: max response [18]
inactive: activation [1] -5.26% | outcome [14] | Potency [16] | Potency [2] | Potency [4] | outcome [5] | Potency [17] | Potency [6] | max response [19] 36.5% | activation [20] 3.58% | max response [8] -1.87% | Potency [9] | max response [10] -33.5% | max response [11] -28.8% | Potency [12] | max response [13] 10.4%

CCOP(=O)(OCC)SCS(=O)(=O)C(C)(C)C
inactive: activation [1] -1.34% | outcome [14] | Potency [16] | Potency [2] | Potency [3] | Potency [4] | outcome [5] | Potency [17] | Potency [6] | max response [19] 2.18% | activation [7] 2.21% | activation [20] 2.25% | max response [8] -3.37% | Potency [9] | max response [10] 1.67% | max response [11] -4.67% | Potency [12] | max response [13] 5.96%
-7.9%: max response [15]
-4.31%: max response [18]

CNC(=O)Oc1cc(C)c(SC)c(C)c1
inactive: activation [1] 13.5% | outcome [14] | Potency [16] | Potency [2] | Potency [3] | Potency [4] | outcome [5] | Potency [6] | activation [20] 0.0661% | max response [8] 0.9% | Potency [9] | max response [10] -13.2% | Potency [12]
12.6%: max response [15]

CCC(C)(NC(=O)c1cc(Cl)c(C)c(Cl)c1)C(=O)CCl (configuration not stated)
31.6%: max response [15]
inactive: activation [1] -7.44% | outcome [14] | Potency [16] | Potency [2] | Potency [6] | activation [7] 14.9% | activation [20] 1.89% | max response [8] 0.829% | max response [10] 0.353% | max response [11] -19.8% | Potency [12] | max response [13] 1.32%

O=C(O)C1(O)c2ccccc2-c2ccc(Cl)cc21 (configuration not stated)
inactive: activation [1] -12.8% | Potency [4] | Potency [6] | activation [20] 9.46% | max response [8] 13.5% | max response [10] -16.8% | max response [11] -18.3% | Potency [12]

CCCCCCCCCCCCCCC(Br)C(=O)O (configuration not stated)
6.53%: max response [18]
inactive: activation [1] -1.04% | Potency [3] | Potency [4] | outcome [5] | max response [19] -14.5% | activation [20] -0.608% | max response [10] 1.85% | max response [11] 3.54% | max response [13] -4.78%
active: Potency [17] 31.6 µM | Potency [8] 14.1 µM

Clc1ccc(-c2cc(Cl)c(Cl)cc2Cl)cc1Cl
-9.16%: max response [18]
inactive: activation [1] -2.9% | outcome [14] | Potency [2] | Potency [3] | Potency [4] | Potency [6] | max response [19] 4.83% | activation [7] -5.87% | activation [20] 1.74% | max response [8] 0.243% | Potency [9] | max response [10] 3.45% | max response [11] -23.9% | Potency [12] | max response [13] -1.84%

COc1cc(OC)nc(NC(=O)NS(=O)(=O)c2ncccc2OCC(F)(F)F)n1
-1.53%: max response [18]
inactive: activation [1] 3.36% | outcome [14] | Potency [16] | Potency [2] | Potency [3] | Potency [4] | outcome [5] | Potency [17] | max response [19] -28.8% | activation [7] -0.487% | activation [20] 1.59% | max response [8] -0.694% | Potency [9] | max response [10] -8.5% | Potency [12] | max response [13] -1.56%
-5.67%: max response [15]

COc1cnc(OC)n2nc(NS(=O)(=O)c3c(OCC(F)F)cccc3C(F)(F)F)nc12
8.71%: max response [18]
inactive: outcome [14] | Potency [2] | Potency [3] | Potency [6] | max response [19] -13.9% | activation [7] 1.45% | activation [20] 0.743% | max response [8] -1.19% | Potency [9] | max response [11] -8.21% | Potency [12] | max response [13] -1.36%

CCCCOCCOC(C)=O
inactive: activation [1] -12.9% | outcome [14] | Potency [16] | Potency [2] | Potency [3] | Potency [4] | outcome [5] | Potency [17] | Potency [6] | max response [19] -8.99% | max response [8] 0.401% | Potency [9] | max response [10] -5.86% | max response [11] -2.95% | max response [13] 2.29%
-10.5%: max response [15]
-13.5%: max response [18]

Cc1[nH]c(=O)n(C(C)(C)C)c(=O)c1Cl
inactive: Potency [2] | Potency [3] | Potency [17] | activation [20] 0.775% | max response [8] -1.56% | Potency [9] | max response [10] 0.82% | max response [11] -5.92% | Potency [12] | max response [13] 0.145%

From PubChem BioAssay (NCATS)
